Measured values reported in PubChem BioAssay AID1508600 (Functional Genomics Laboratory (NCATS/FGL), 2020).
Hit rate of the full screen: of about 53,000 sequences, about 3,700 (7%) were called active.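 Rule for the calls: active = gene knockdowns whose robust z-score for IL-1 alpha signal is at least 2 or at most -2, so actives lie on both sides; inactive = the rest.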 Shown is part of a subset that was picked to be rich in actives.

Test: Components of the Cytosolic LPS Sensing Pathway: Gene Identification via Genome-wide siRNA Screen;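 note: robust z of the log signal after scaling to non-targeting control siRNA wells of the plate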
Conditions: RAW264.7 macrophages, IL-1a HTRF, actives lie on both sides, screened at 100 nM (by protocol), cells primed 5 h with Pam3CSK4 first
Method in brief: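 RAW264.7; siRNA 100 nM final, RNAiMAX, 48h 37 degrees C; Pam3CSK4 5 h; LipidA + TransIT-TKO 24 h; IL-1a HTRF; CellTiter-Glo viability; robust z vs negative-control median.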
For GGAAGUGGUCCACCUGAUCTT against Mms19, the z-score was -0.324 (inactive).
In the case of GGCAGUGAAGAGAAGAAGUTT against Trub2, the z-score is reported as -0.835 (inactive).
In the case of GGGUACAGUCCGAUACAGUTT against Nploc4, the z-score is reported as -1.79 (inactive).
In the case of GGCUCAAAGUCCUCAGAGCTT against Atp6v1e1, the z-score is reported as -2.15 (active).
In the case of GCAAAGUGGAUAUAGUGUCTT against Gprin1, the z-score is reported as -0.217 (inactive).
For GGAAGAAGUAGCUAAAAACTT against Entpd4, the z-score was 0.488 (inactive).
In the case of CAGCUGAGAUUGAUGGCCATT against Olfr313, the z-score is reported as -0.6 (inactive).
With CCUCUCAUGUAUCCUGUGATT against Olfr292 the z-score was -0.205 (inactive).
In the case of CCAGUUAAAAAGGUUCCAATT against Ccdc169, the z-score is reported as 1.46 (inactive).
For CCUUGGACUAUGGCAAAAATT against Neurod6, the z-score was 0.418 (inactive).
In the case of GCGAAUUACUAUGUACCUATT against Sqor, the z-score is reported as 1.75 (inactive).
With GGAUCCUGAAACAGUUCAATT against Atm the z-score was -0.218 (inactive).
For GGAAUGCAGAAAUGAAAAATT against Olfr1234, the z-score was -0.909 (inactive).
For GGGUUUUGAGAUGUAAUGATT against Marchf8, the z-score was 0.0734 (inactive).
For GGAUGAAUGGAGAACUGAATT against Afap1l1, the z-score was -1.21 (inactive).
For GCACCUCUUGGACAAAAUUTT against Tsc1, the z-score was -1.59 (inactive).
With CGCUGCUUUUCCUAGCAGATT against Orai1 the z-score was 0.194 (inactive).
With GGCAAUGUCUUCUCCAAUATT against Dedd the z-score was -0.652 (inactive).
With CCCUAAUUCUUAGGCCUUUTT against Bloc1s3 the z-score was -0.242 (inactive).
For GCAAAUUAAGCACUGUAAGTT against Dennd1b, the z-score was 0.379 (inactive).
With GCCUGUCUCCUCAAUGCUUTT against Gm9903 the z-score was -0.319 (inactive).
For GGGACAAAAGCAAUCAAACTT against H2-M11, the z-score was 2.06 (active).
In the case of GGAAUAGGCCUUCUUGCUGTT against Matr3, the z-score is reported as -0.395 (inactive).
With CGCAGACAAGAAAUGAAGGTT against Hnf4aos the z-score was -1.98 (inactive).
For GGAGGAGAAGAAACACCUGTT against Klc1, the z-score was -1.73 (inactive).
For GGAUAACCGCCAAUAAAAATT against Msantd3, the z-score was 0.255 (inactive).
In the case of GGGCCUUGUUUUAGGAAUUTT against Lap3, the z-score is reported as 2.2 (active).
For CGGCUAAAUGCAAGUAAAGTT against Rgma, the z-score was -1.07 (inactive).
For GCAGAAAGCACACUCCUACTT against Psors1c2, the z-score was -2.02 (active).
In the case of GGAUCAGACUGUACGAGAGTT against Crygd, the z-score is reported as -1.11 (inactive).
For GGCCUUCGUCAUCUUCAAGTT against Snrpa, the z-score was 1.05 (inactive).
For GCCGCUUAGAGGCUCAUCUTT against Nfe2l2, the z-score was -1.86 (inactive).
With GGAGUUUUCUCGAAACUUCTT against Fate1 the z-score was 0.993 (inactive).
For GCCCUGGAAAGGAUGUUUGTT against Hba-a1, the z-score was -0.607 (inactive).
For CGGAUUCGGGAAUUCUAUCTT against Pcgf1, the z-score was 0.143 (inactive).
In the case of “GGUGCUAGGAAUGAACGGGTT against Ripply1”, the z-score is reported as 0.478 (inactive).
In the case of GCCAGACAAGCCUCAUUGATT against Ncapd2, the z-score is reported as -2.2 (active).
For GGCCUGAACUUUUUAUUGATT against Olfr533, the z-score was -2.19 (active).
With CCGCUUGCUCAUUGUAUCATT against Ruvbl2 the z-score was -0.976 (inactive).
In the case of GCGGGCCAUGACAAUUACUTT against Slc45a1, the z-score is reported as 0.566 (inactive).
With GCUAUGGGUAAACUUUUUGTT against Olfr354 the z-score was 0.905 (inactive).
For GCUGAUAAGGAGGUACCAUTT against Igf2r, the z-score was 0.916 (inactive).
For GGUCUCUGUAGAGAUGGCATT against 6820408C15Rik, the z-score was -2.52 (active).
In the case of GGAGCAACAACUUAAAUGUTT against Slc16a4, the z-score is reported as 1.18 (inactive).
For GGAAUUUGUCAACCGGACCTT against St6galnac6, the z-score was 3.31 (active).
In the case of GGGAAUUUACCAAGUACCCTT against Nedd9, the z-score is reported as 1.53 (inactive).
With CGCAGGUGAGAGCAAUGUUTT against Lrrn4cl the z-score was -1.35 (inactive).
For “GGAAAAUCAAGACCUAUGGTT against Obox6”, the z-score was -1.37 (inactive).
In the case of GGGCUCGUUAAUCUUUUACTT against Nop10, the z-score is reported as 0.753 (inactive).
In the case of “GGCCUUCCUUGACCAAUCUTT against Ren1”, the z-score is reported as -2.11 (active).
With GCGAAAACUUCGGAUCUAUTT against Smarcd2 the z-score was 1.29 (inactive).
With GGGUACAAAGGCUGUAGUUTT against Sec61a1 the z-score was -2.42 (active).
With GGAGUGUUGGAUGCUACCATT against Ache the z-score was -1.12 (inactive).
With GGCUGUGGAAGUGCAGAACTT against Dnmt3a the z-score was -2.53 (active).
With GGGAUUGUAACAGCAUCCCTT against Epha6 the z-score was 0.594 (inactive).
In the case of GGAACAAAGAGUUUAAGGATT against Olfr1415, the z-score is reported as 0.379 (inactive).
For GGAACAAGUGGCUGAAGAUTT against Cyp11b2, the z-score was 0.566 (inactive).
With GCAAUGUGACCAAGACAAUTT against Prelid1 the z-score was 0.739 (inactive).
With GGAGGAGAGAUGGUAAUCCTT against Olfr729 the z-score was -0.185 (inactive).
In the case of GGAUCACAUGAAAGGAUUATT against Dclre1c, the z-score is reported as -0.242 (inactive).
With GGACUAUGGUGGGAACUAGTT against Tas2r119 the z-score was -0.564 (inactive).
In the case of GUUUGUGCUGUUAGGUUUUTT against Olfr1347, the z-score is reported as 2.46 (active).
For CCUGGAGGAGUAUUUACACTT against H2-Ob, the z-score was -1.17 (inactive).
For CCAAAACGUGCAACACAAUTT against Cops6, the z-score was 0.37 (inactive).
For GCAGGUAAGUUAAAUGAUGTT against Ccdc148, the z-score was 0.961 (inactive).
For GGAUCAUGGAUAUACCACCTT against Smarcb1, the z-score was -1.72 (inactive).
With GGUGCUUAUACUUCUUUGUTT against Sgcz the z-score was -2.42 (active).
With GCAAAUAAGAUUGCGUCUGTT against Cpa2 the z-score was 2.89 (active).
For GGUUCCACUAAUCUUUUUATT against Mark3, the z-score was 0.696 (inactive).
In the case of GGGUCACGUGCUGUCUCAUTT against Slc22a20, the z-score is reported as -1.55 (inactive).
In the case of GCUUACCAAAAGGAUAUCCTT against Zfand2b, the z-score is reported as -1.94 (inactive).
With GGUGAACUGGUCUACAACATT against Muc2 the z-score was 0.34 (inactive).
For GGUACUUCUCAUGGAUAAATT against Vps45, the z-score was -0.234 (inactive).
For GGUAGACUGUGAAAAUGACTT against Ldlr, the z-score was -0.6 (inactive).
For GGCAGAAAAGAUGGAAAAUTT against Evi5l, the z-score was -2.1 (active).
In the case of GGCUAAAACAAGUGAAUGGTT against Gli3, the z-score is reported as -0.619 (inactive).
In the case of CCAUUUCUUUCAGUGGCUGTT against Olfr48, the z-score is reported as -0.47 (inactive).
For GGUAGAUGAACUUUAAAGATT against Syt13, the z-score was -0.846 (inactive).
In the case of GGAGAUUUUCAAGAGACUCTT against 0610010F05Rik, the z-score is reported as 1.94 (inactive).
In the case of CCGCUUUUGUCAAGUUUUCTT against Asap1, the z-score is reported as 2.65 (active).
In the case of CUCCGACCAUACUGGAAGATT against Arpp21, the z-score is reported as -0.406 (inactive).
For CCUUUGGUGAAGCCUGGAUTT against Kiss1, the z-score was -0.0609 (inactive).
With GCGACUGUGGUGGUUACAUTT against Bcas2 the z-score was 0.444 (inactive).
With CCCACCACAAGCUAAUACATT against Ubac1 the z-score was -0.0826 (inactive).
In the case of CCUUGUACCCAGUAAAGUCTT against Mab21l4, the z-score is reported as 0.586 (inactive).
For GGUCCAUGGGUAAGAGGAUTT against Vmn1r43, the z-score was 1.2 (inactive).
In the case of GCCUGACAAUAGUCAUUUCTT against Olfr985, the z-score is reported as -2.03 (active).
With GGAAAAAAAAAAGCAGUGATT against Phactr4 the z-score was 0.662 (inactive).
For GCGUGGAAGGUCUGAACACTT against Arfgap3, the z-score was 4.18 (active).
For CCUGUGAAUACUUUCACUCTT against Bok, the z-score was 0.115 (inactive).
For GGUGAUCCAAGACUUCCAGTT against Actl6b, the z-score was 1.16 (inactive).
For CCUUGAACGAGAGUGCAUUTT against Pros1, the z-score was -0.798 (inactive).
In the case of GGCAGAGGAAAUCAUGAAGTT against Clpp, the z-score is reported as -1.05 (inactive).
With GUAGUUAGGAACUCUUGCUTT against Thnsl2 the z-score was -0.086 (inactive).
For GGCUGAGGUUCGAGUGUAUTT against Rps6ka4, the z-score was 3.51 (active).
With AGGAAUGCCCAGGUCUCAGTT against Lst1 the z-score was -1.07 (inactive).
In the case of GCGCAAAAGGACCUAUGAGTT against Rela, the z-score is reported as -0.342 (inactive).
With GCAUAAAAAACGAAUAGAGTT against Smc1b the z-score was -0.432 (inactive).
In the case of CGGAGUUGAGCCAGAAAAATT against Fbxo31, the z-score is reported as -0.777 (inactive).
With GGCCUUUUUGUUUAUGCUATT against Zan the z-score was -0.0784 (inactive).
With GCAGUUCAAGUCUUGAAUATT against Olfr934 the z-score was -1.09 (inactive).
With CCUAAUGGUUCAGGAUACGTT against Pcdhb5 the z-score was -0.641 (inactive).
For GGAGACUCCUAAGAAGCAGTT against Cc2d1a, the z-score was 0.445 (inactive).
With GGAACCAGUAUCCUGACAUTT against Prop1 the z-score was -0.592 (inactive).
For CGAGAUGAAUUUCUAGUAGTT against Tubgcp3, the z-score was 1.47 (inactive).
In the case of GGUCAUUGCAUCUGACAAGTT against Pcdha2, the z-score is reported as 0.109 (inactive).
In the case of GGCUGUUUUACAUCAUCCCTT against Ust, the z-score is reported as -0.227 (inactive).
For GGUUGUUAUGGUCUCAUAUTT against Lrrc40, the z-score was -0.62 (inactive).
